Screens as filed in PubChem BioAssay.
H9c2 protect – protects H9c2 cardiomyocytes from peroxide injury; AID 588492; actives 0.63% (n = 360,000); protection from H2O2 cell death, % at 20 µM; H2O2 injury protection, ATPLite, 2 h;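 active = compounds giving at least 50% protection of heart cells from peroxide-induced death in the single-dose screen, raw or plate-pattern-corrected value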
m-calpain inh – inhibitors of pig calpain II; purified calpain II, fluorogenic peptide substrate, 30 min; actives 0.37% (n = 220,000); inhibition, % at 16 µM;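 active = inhibition above about 50%, limit read from the data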
MIN6 prolif – induces beta-cell replication in MIN6 cells; MIN6 cells proliferation, ATPlite luminescence, 48 h; cells starved in 0.2% serum; 100% = growth in 10% serum; proliferation, % at 10 µM; actives 0.29% (n = 330,000);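 active = compounds whose signal lies at least 3.5 SD above the mean of all wells on their plate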
aDG glyco up – increases alpha dystroglycan glycosylation | Pro5-aDG cells, alpha-DG glycosylation AlphaScreen (IIH6); 0% Pro5, 100% B10-LARGE cell signal | activation, % at 10 µM | actives 0.22% (n = 360,000);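 active = activation of at least 8% versus controls, or a plate z-score of at least 8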;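 also: Pro5 are CHO cells carrying HIG-tagged alpha-DG that lacks glycosylation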
FAS-TE inh – FAS thioesterase (human) inhibition; P49327; actives 0.67% (n = 360,000); inhibition, % at 15 µM; recombinant FAS-TE, OMFH fluorogenic substrate, fluorescence endpoint;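 active = compounds whose normalised, plate-corrected inhibition of enzyme fluorescence in the single-dose primary screen is 50% or more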
TAG inh – reduces triacylglycerol accumulation in H9c2 cells. Nile Red lipid (TAG) fluorescence; cells loaded with 200 µM oleic acid. actives 0.66% (n = 230,000). AID 651582. inhibition, % at 12.5 µM;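 active = pattern-corrected inhibition of lipid staining of at least 50% with the nuclear-stain viability signal not falling by more than 50%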
aDG glyco conf – confirmation of alpha dystroglycan glycosylation activators; shares compounds with aDG glyco up; Pro5-aDG cells, alpha-DG glycosylation, IIH6 AlphaLISA; scaled to LARGE-overexpressing B10 cells as 100%; activation, % at 10 µM (by protocol); actives 17% (n = 600); AID 651671;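 active = activation of at least 7% in one or more replicates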;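 also: cells exposed to compound for two days before detection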
Large screens that a line does not name were inactive (follow-up assays come after a bar, where shown). Rows were chosen to be rich in hits. Some 2.3% of all compounds tested hit in one or more screens of this group.

C/C(=N\NC(=O)c1cc(C2CC2)nc2ccccc12)c1ccc(C)s1	none
COc1ccc2c(c1)OC[C@H]1[C@H]2N2C(=O)CN(Cc3ccccc3)C(=O)[C@@]2(C)[C@H]1c1ccccc1	none (no result: m-calpain inh, MIN6 prolif)
COc1ccc(S(=O)(=O)N(C)C[C@@H]2OCCCC[C@@H](C)Oc3ccc(NC(=O)NC(C)C)cc3C(=O)N([C@H](C)CO)C[C@@H]2C)cc1	none (no result: m-calpain inh, MIN6 prolif)
C/C(=N/Nc1nc(C)cc(C)n1)c1ccc(Br)cc1	aDG glyco up 2.2 (no result: m-calpain inh) | aDG glyco conf inactive
Cc1cc(OC(C)C(=O)NCCN2CCOCC2)c2c(C)cc(=O)oc2c1 (centres undefined)	aDG glyco up 8.3 (no result: m-calpain inh, TAG inh) | aDG glyco conf inactive
COC(=O)c1cnc(N2CCCN(S(=O)(=O)c3ccccc3)CC2)nc1C(F)(F)F	none
C[C@@H]1CN([C@@H](C)CO)C(=O)CCCn2nncc2CO[C@@H]1CN(C)C(=O)Nc1ccc(C(C)(C)C)cc1	aDG glyco up 14.0 (no result: m-calpain inh, MIN6 prolif) | aDG glyco conf inactive
C[C@@H]1CN([C@H](C)CO)C(=O)CCCn2nncc2CO[C@@H]1CN(C)C(=O)CCC(F)(F)F	aDG glyco up 7.3 (no result: m-calpain inh, MIN6 prolif) | aDG glyco conf inactive
O=C1c2ccccc2C(=O)N1CCCP(=O)(O)CCc1ccccc1	none
CCOC(=O)[C@]12CCCC=C1N(Cc1ccccc1)C(=O)[C@H](CC(=O)NCCCCc1ccccc1)C2	none (no result: H9c2 protect, m-calpain inh, MIN6 prolif, FAS-TE inh, TAG inh)
COC(=O)C1=NN(C(C)(C)CC(C)=O)C2C(=O)N(C3CCCCC3)C(=O)C12 (centres undefined)	aDG glyco up 3.1 | aDG glyco conf inactive
CC(C)Cc1nc2oc3c(NCc4cccnc4)ncnc3c2c2c1CCC2	none (no result: TAG inh)
CC(C)CNC(=O)c1cc([N+](=O)[O-])ccc1N1CCOCC1	none
C[C@@H]1CN([C@@H](C)CO)C(=O)CCCn2nncc2CO[C@H]1CN(C)C(=O)CCC(F)(F)F	none (no result: m-calpain inh, MIN6 prolif)
CN1CCN(C2=C(Cl)C(=O)N(C3CCCCC3)C2=O)CC1	none
CC(C)(C)c1ccc(-n2ncc3c2CCCC3NC(=O)C2(C(N)=O)CC2)cc1 (centres undefined)	aDG glyco up 9.6 (no result: m-calpain inh, TAG inh) | aDG glyco conf inactive
COCCNc1nc(NCc2ccc(C(C)C)cc2)c2sccc2n1	aDG glyco up 7.3 (no result: m-calpain inh, MIN6 prolif) | aDG glyco conf inactive
CC(C)C[C@H](NC(=O)c1nc[nH]c1C(=O)N[C@@H](CCCCNC(=O)OC(C)(C)C)C(=O)OC(C)(C)C)C(=O)OC(C)(C)C	none
Cc1cc(C(=O)Nc2ccc(Cl)cc2)n(-c2ccccc2)n1	aDG glyco up 2.7 (no result: m-calpain inh, TAG inh) | aDG glyco conf inactive
CCOC(=O)c1cnc2c(C)cccc2c1NCCc1ccc(OC)c(OC)c1	none
N=c1c2c(ncn1CCCO)Oc1c(ccc3ccccc13)C2c1ccccc1 (centres undefined)	aDG glyco up 3.1 | aDG glyco conf 4.7
Cc1ccc(NC(=O)Cc2nn(C)c(=O)c3ccccc23)cc1F	aDG glyco up 10.3 | aDG glyco conf inactive
O=C1NC2(CCCCC2)C(=O)N1c1cccc(Cl)c1	none (no result: m-calpain inh, TAG inh)
O=C(CNC(=O)c1ccccc1)OCc1ccc([N+](=O)[O-])cc1	none
O=C(COC(=O)c1cccc(-n2cnnn2)c1)c1ccccc1	none (no result: m-calpain inh)
Cc1c(-c2ccc(Cl)cc2)[n+](=O)c2c(n1[O-])CCCC2	none
COc1ccc(Cl)cc1C(=O)NNC(=O)c1cccc([N+](=O)[O-])c1	aDG glyco up 3.3 | aDG glyco conf inactive
COC(=O)[C@@]1(Cc2ccc(F)cc2)[C@H]2c3cc(C(=O)N4CCCC4)n(CCF)c3C[C@H]2CN1C(=O)c1ccccc1	none (no result: H9c2 protect, m-calpain inh, MIN6 prolif, TAG inh)
Cc1cccc2cc(C#N)c(SCC(=O)Nc3ccccc3N3CCOCC3)nc12	aDG glyco up 4.9 | aDG glyco conf inactive
Nn1cc(-c2ccccc2)nc1SCC(=O)NC1CCS(=O)(=O)C1 (centres undefined)	aDG glyco up 6.9 | aDG glyco conf inactive
O=C(CSc1cccc2cccnc12)Nc1cccc(S(=O)(=O)N2CCOCC2)c1	none
C/C(=N\Nc1nc(C)cc(-c2ccccc2)n1)c1ccc(C)o1	H9c2 protect 47.6, aDG glyco up 4.6 | aDG glyco conf inactive
O=C(Nc1ccccc1)c1ccccc1OCc1ccc(F)cc1	aDG glyco up 3.8 (no result: m-calpain inh) | aDG glyco conf inactive
COc1ccc(CN2C(=O)C(CC(=O)NC3CCCC3)CC(C(=O)N(C(C)C)C(C)C)=C2C)cc1 (centres undefined)	aDG glyco up 5.0 (no result: m-calpain inh, MIN6 prolif) | aDG glyco conf inactive
O=C(Nc1ccccc1)c1ccc(S(=O)(=O)N2CCCC2)cc1	none (no result: TAG inh)
CCN(CC)S(=O)(=O)c1ccc2[nH]c(=O)cc(C(=O)Nc3cccc(C(C)=O)c3)c2c1	aDG glyco up 9.2 | aDG glyco conf inactive
Cc1ccc(C)c(COC(=O)c2cc([N+](=O)[O-])ccc2N2CCOCC2)c1	none (no result: m-calpain inh)
CCn1cc(C(=O)NCC(OC)OC)c(=O)c2cc(S(=O)(=O)N3CCOCC3)ccc21	aDG glyco up 7.6 (no result: m-calpain inh, TAG inh) | aDG glyco conf inactive
CCN1C(=O)[C@H]2[C@@H](c3ccc(C)cc3)N3C(=O)N(c4cccc(Cl)c4)C(=O)[C@@]3(CC(C)C)[C@H]2C1=O	none (no result: m-calpain inh)
COc1ccc(NC(=O)C2Cc3ccccc3O/C2=N\O)cc1 (centres undefined)	aDG glyco up 5.9 (no result: m-calpain inh, MIN6 prolif, TAG inh) | aDG glyco conf inactive
Cc1nc(NC(C)c2ccccc2)c2oc3ccccc3c2n1 (centres undefined)	aDG glyco up 6.7 | aDG glyco conf inactive
C[C@H](CO)N1C[C@H](C)[C@@H](CN(C)Cc2ccccc2)Oc2c(NS(=O)(=O)c3ccc(F)cc3)cccc2C1=O	none (no result: m-calpain inh)
CC(C)(C)NC(=O)C(c1ccc(-c2ccccc2)cc1)N(C[C@H]1CC[C@@H]([C@@H]2CC[C@H](CO)O2)O1)C(=O)c1cccc(Cl)c1 (some centres undefined)	none (no result: m-calpain inh, MIN6 prolif)
O=C(NCc1cccnc1)c1ccc(-c2cc3ccccc3oc2=O)cc1	aDG glyco up 5.6 (no result: TAG inh) | aDG glyco conf inactive
C[C@H]1CN([C@@H](C)CO)C(=O)CCCn2cc(nn2)CO[C@@H]1CN(C)C(=O)Nc1ccc(F)cc1	none (no result: m-calpain inh, MIN6 prolif)
Brc1ccc2ncnc(NCc3ccccc3)c2c1	aDG glyco up 8.2 | aDG glyco conf 3.4
COc1cc(-c2nnc(COc3ccc(Cl)cc3C)o2)cc(OC)c1OC	aDG glyco up 6.8 | aDG glyco conf inactive
CCOC(=O)N1CCC(N2C(=O)c3ccc(C(=O)Nc4ccc(F)cc4F)cc3C2=O)CC1	aDG glyco up 8.8 | aDG glyco conf inactive
O=C1C=C(OCCCl)CC(c2cccc(Cl)c2)O1 (centres undefined)	none (no result: H9c2 protect, m-calpain inh, MIN6 prolif, FAS-TE inh, TAG inh)
CC(C)COC(=O)N(C)C[C@@H]1OCc2cnnn2CCCC(=O)N([C@H](C)CO)C[C@@H]1C	aDG glyco up 7.2 (no result: m-calpain inh, MIN6 prolif) | aDG glyco conf inactive
CCNC(=O)N(CC)C[C@H]1N[C@@](C)(C(=O)OC)[C@H]2C(=O)N(Cc3ccccc3)C(=O)[C@@H]12	aDG glyco up 7.1 (no result: m-calpain inh) | aDG glyco conf inactive
